# Vif-A3G inh: Vif-A3G binding inhibition; Q9HC16; HeLa A3G-eYFP + Vif (tagged APOBEC3G with the HIV-1 protein that degrades it), YFP fluorescence, overnight; Potency, µM (doses to about 46.1 µM), for inactives: top-dose activity, negative = active, usual class: inhibitors; 410,000 tested, 0.076% active; note: % is set by controls: 0 for no effect and ±100 for the full control effect; nearly all actives have a fitted effect of over 60% in size
# Target sequence (Q9HC16 whole entry, looked up): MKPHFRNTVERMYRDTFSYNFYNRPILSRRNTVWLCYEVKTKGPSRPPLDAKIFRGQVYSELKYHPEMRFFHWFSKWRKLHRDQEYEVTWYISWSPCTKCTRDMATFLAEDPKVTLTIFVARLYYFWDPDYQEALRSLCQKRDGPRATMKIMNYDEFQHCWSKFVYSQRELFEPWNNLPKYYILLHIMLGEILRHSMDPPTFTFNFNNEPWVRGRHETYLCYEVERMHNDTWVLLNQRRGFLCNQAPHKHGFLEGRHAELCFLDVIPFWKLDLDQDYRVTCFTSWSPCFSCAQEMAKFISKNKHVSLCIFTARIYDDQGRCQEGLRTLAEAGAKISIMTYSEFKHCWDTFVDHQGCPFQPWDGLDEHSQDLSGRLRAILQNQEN
#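 HeLa cells stably expressing Vif and C-terminally eYFP-tagged A3G, seeded overnight at 37 deg C, then exposed to compound by pintool overnight at 37 deg C. Rise in yellow fluorescence (Ex 488/Em 500-530, Acumen) marks blocked Vif-driven A3G degradation.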
# Vif-APOBEC3F blk: inhibitors of Vif-A3F interaction; HeLa A3F-eYFP + Vif (tagged APOBEC3F with the HIV-1 protein that degrades it), YFP fluorescence increase; Potency, µM (series often up to 46.1 µM), for inactives: at the top dose activity, negative = active; 390,000 tested, 0.2% active; note: % of control where 0% means no effect; nearly all actives have a fitted effect of over 65% in size
#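 HeLa cells stably expressing A3F-eYFP plus Vif, plated and incubated overnight at 37 deg C, then exposed to compounds overnight at 37 deg C. Blocked degradation read as raised yellow fluorescence (Ex 488/Em 500-530).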
# PINK1 expr mod: PINK1 expression modulation; PINK1 immunofluorescence, high-content cytometry, 24 h; Potency, µM (doses to about 76.6 µM), without a hit: at the highest dose activation (PINK1 increase), hits mostly activators; 410,000 tested, 0.2% active; AID 624263; active = well fitted activation curve with a large enough effect; inconclusive = small, poorly fitted or top-dose-only effect; cell line not stated here; note: % of control where 0% means no effect; nearly all actives have a fitted effect of over 65% in size
#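 PINK1 protein level read as immunofluorescence by microplate cytometer in a fixed, stained stable cell line after 24 h exposure to five compound concentrations, with CCCP as control.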
# Epigenetic reg: derepresses silenced GFP reporter in murine cells. murine LDR cells, GFP reporter derepression, 30 h. 280,000 tested, 0.2% active. Potency, µM (highest dose often 53.9 µM), inactives show top-dose GFP activation, usual class: activators; note: % of control where 0% means no effect; nearly all actives have a fitted effect of over 60% in size
#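 In this reporter-derepression format, murine cells bearing a silenced integrated CMV-GFP locus incubate with test compound (30 h, 37 C), then are washed and imaged; fluorescent objects of 20–120 um count as induced cells.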
# GLS inhibitor: glutaminase GLS (human) inhibition | GLS enzymatic activity, qHTS titration | AID 624170 | 410,000 tested, 0.21% active | Potency, µM (titrated, usually from 45.5 µM), for inactives: at the highest dose activity change, negative = inhibition, hits mostly inhibitors | O94925; note: % is set by controls: 0 for no effect and ±100 for the full control effect
#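 Enzyme dispensed in phosphate buffer (45 mM, pH 8.2, 0.02% Tween-20), compounds pinned in, then 1 mM L-glutamine solution and the glutamate oxidase–HRP–Amplex Red mix added; fluorescence read immediately and again after 30 min at room temperature.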
# An asterisk follows results filed as active; ? = inconclusive; . = no result given; [ ] = another dose, or the depositor's remark. In the library only some 0.7% were active in any assay of this set; here they are far more common. Unless noted, calls come from the whole dose curve; as a rule, active = well fitted curve in the direction sought with a large enough effect; inconclusive = small, poorly fitted or top-dose-only effect, or another doubt; inactive = no such curve, though single readings can be large; an effect the other way counts as inactive or inconclusive. Potency is the fitted concentration of half-maximal effect.
SMILES,Vif-A3G inh,Vif-APOBEC3F blk,PINK1 expr mod,Epigenetic reg,GLS inhibitor
Cc1ccc(Nc2c(-c3ccccc3O)nc3cnccn23)cc1,-8%,-8%,-2%,-2%,7.9µM*
Cc1ccc2nc(SCC(=O)Nc3ccccc3N3CCOCC3)c(C#N)cc2c1,?,-3%,5%,-1%,0%
O=S(=O)(O)c1cc(O)c2cc(Nc3ccccc3)ccc2c1,1%,-6%,-1%,.,?
CN(CCC#N)c1ccc(/C=C(\C#N)c2ccccn2)cc1,-1%,-3%,-1%,0%,5%
Cn1nnnc1SCc1nc2scc(-c3ccc(Cl)cc3)c2c(=O)[nH]1,-21%,22µM*,40µM*,?,-3%
Cc1ccc(C=Nc2ccccc2C(N)=O)s1,?,-26%,4%,-3%,13%
CCc1ccc2nc(SCC(=O)N3CC(=O)Nc4ccccc43)c(C#N)cc2c1,?,?,1%,18µM*,21%
CCNC(=O)c1cc(NC(=O)COC)cc2nc(-c3ccncc3)n(C)c12,.,.,0%,.,.
O=C1CSC(=S)N1Cc1cccnc1,?,11µM*,9%,2%,16%
CNc1ncnc2sc(-c3ccccc3)cc12,-12%,6%,-1%,0%,-8%
Cc1ccsc1C1Cc2c(C(=O)NCc3cccnc3)c(=O)cc(C)n2-c2ccccc2S1 (stereo not drawn),.,.,-1%,.,.
C/C(=N\NC(=O)C(C)Oc1ccc([N+](=O)[O-])cc1)c1ccccn1 (stereo not drawn),-5%,-5%,-6%[38.3 µM],16µM*,0%
COCCCNC(=S)N/N=C/c1ccc(O)cc1,1%,0%,0%,1%,3%
CC(=O)C1=C(c2ccccc2)NC(=S)NC1c1ccc(O)c(O)c1 (stereo not drawn),-4%,-1%,-1%,0%,8.9µM*
CCCCCCc1cc2cc(C(=O)Nc3ccc(OC)cc3)c(=O)oc2cc1O,-2%,3%,40µM*,-1%,-5%
O=C(NCC1Cc2cccc(-c3cccnc3)c2O1)c1ccc2cc[nH]c2c1 (stereo not drawn),.,.,0%,.,.
COC1=C/C(=C/c2c(N)n3nc(-c4ccc(C)cc4)sc3nc2=O)C=CC1=O,-18%,11µM*,0%,?,-10%
Oc1cccc(/C=N/NC(=S)Nc2cccnc2)c1O,-8%,6%,3%,0%,10µM*
O=C(CN1CC[n+]2c(-c3cccs3)csc21)c1ccc(-c2ccccc2)cc1,2%,15%,16µM*,0%,-34%
O=C(NC1CCCCC1)c1cccc2c1C(=O)c1ccc(-c3ccc(OC(F)(F)F)cc3)cc1S2(=O)=O,0%,-1%,7%,.,5%
CCc1ccc(NCc2cc3cc4c(cc3n(CC(=O)Nc3ccccc3OC)c2=O)OCCO4)cc1,0%,11%,-1%,1%,-32%
Nn1c(SCC(=O)NCc2ccccc2)nnc1C1CC1,1%,1%,5µM*,5%,1%
Cc1c2ccccc2nc2c(F)c(NC(C)C)c(F)c(F)c12,?,13µM*,-3%,?,5%
CSc1nc(N(C)CCO)c2sc3nc(-c4ccco4)c4c(c3c2n1)CCC4,1%,7%,-1%[38.3 µM],-1%,13µM*
Oc1ccccc1-c1nc(NCc2ccccc2)c2ccccc2n1,-7%,22µM*,2%,.,8%
SMILES,Vif-A3G inh,Vif-APOBEC3F blk,PINK1 expr mod,Epigenetic reg,GLS inhibitor
O=C(NN=Cc1ccc(F)cc1)c1cccc(S(=O)(=O)N2CCCC2)c1,1%,8%,0%,.,5%
Cc1ccc(C(=O)Nc2cnn(-c3ccc(C(=O)N(C)Cc4n[nH]c5c4CCCC5)cc3)c2)c(C)c1,.,.,-1%,.,.
c1ccc2c(c1)nnn1c3ccccc3nc21,.,.,.,-1%,.
CCc1nnc(NC(=O)CSc2nc3cc4c(cc3cc2CC)OCCO4)s1,1%,-3%,11µM*,3%,0%
CC(=O)c1cccc(N(C(=O)Cn2nnc3ccccc32)C(C(=O)NC2CCCCC2)c2cn(C)nc2C)c1 (stereo not drawn),-1%,0%,.,0%,7.9µM*
COC(=O)C1C2CC3c4[nH]c5cc(OC)ccc5c4CCN3CC2CC(OC)C1OC (stereo not drawn),.,.,.,.,-8%
Cc1ccc(/C=C/C(=O)Nc2ccc([N+](=O)[O-])cc2)o1,3%,-7%,?,1%,-1%
COc1ccc(N2Cc3cccc(C(=O)O)c3C2=O)cc1,-2%,4%,2%,-2%,16µM*
CCOc1cc(/C=C2\CN(CC)C/C(=C\c3ccc(O)c(OCC)c3)C2=O)ccc1O,?,3%,-1%,.,13µM*
Cc1ccc2nc(SCC(=O)N3CCC4(CC3)CC4C(=O)Nc3ccc(F)c(F)c3)[nH]c2c1 (stereo not drawn),.,.,0%,.,.
Cc1[nH][nH]c(=O)c1C(c1c(C)[nH][nH]c1=O)c1cn(Cc2ccccc2Cl)c2ccccc12,11µM*,-8%,19%,1%,23%
O=C1CC(C(=O)N2CCN(c3ccccc3)CC2)CN1Cc1ccccc1 (stereo not drawn),0%,0%,-2%,.,8%
CCc1ccc(Nc2n[n+](-c3ccccc3)c(-c3ccc(SC)cc3)s2)cc1,0%,0%,35µM*,.,0%
CSc1nccc(-c2cc(Cl)c3c(c2)CC(CNC(=O)c2ccc(C)nc2)O3)n1 (stereo not drawn),.,.,2%,.,.
N=c1c(S(=O)(=O)c2ccc(Cl)cc2)cc2c(=O)n3ccccc3nc2n1Cc1cccnc1,?,?,40µM*,.,2%
CCC(C)Sc1cc(C(F)(F)F)c(C(=O)Nc2ccc(Cl)cc2)cn1 (stereo not drawn),0%,2%,18µM*,0%,-8%
CCOC1=C/C(=C/c2c(N)n3oc(C)cc3nc2=O)C=CC1=O,.,.,.,-1%,.
Nc1nonc1C(=O)N/N=C/c1cc2c(cc1[N+](=O)[O-])OCO2,-8%,-2%,40µM*,.,-3%
COc1cccc(CN2CCCC(c3nc(-c4ccncc4)ncc3-c3ccccc3)C2)c1O (stereo not drawn),.,.,4%,.,.
O=C1/C(=C/c2ccc(O)c([N+](=O)[O-])c2)SC(=S)N1Cc1ccccc1,-3%,-9%,32µM*,-2%,3%
CCN(CC)C(=S)SCC(=O)c1ccccc1,3%,0%,-1%,-3%,-13%

# Screening results from PubChem BioAssay.
